Measured values taken from ChEMBL document CHEMBL2218924, “A broad activity screen in support of a chemogenomic map for kinase signalling research and drug discovery” (Biochem J, 2013).

What was measured:
[1] = target: Ephrin type-A receptor 4 (Homo sapiens) (UniProt P54764); details: at 1 µM
[2] = target: Ephrin type-A receptor 4 (Homo sapiens) (UniProt P54764); details: at 10 µM
[3] = target: Ephrin type-A receptor 5 (Homo sapiens) (UniProt P54756); details: at 1 µM
[4] = target: Ephrin type-A receptor 5 (Homo sapiens) (UniProt P54756); details: at 10 µM
[5] = target: Ephrin type-A receptor 7 (Homo sapiens) (UniProt Q15375); details: at 1 µM
Chain of Ephrin type-A receptor 7 (Homo sapiens) (Q15375 28-998 limits assumed): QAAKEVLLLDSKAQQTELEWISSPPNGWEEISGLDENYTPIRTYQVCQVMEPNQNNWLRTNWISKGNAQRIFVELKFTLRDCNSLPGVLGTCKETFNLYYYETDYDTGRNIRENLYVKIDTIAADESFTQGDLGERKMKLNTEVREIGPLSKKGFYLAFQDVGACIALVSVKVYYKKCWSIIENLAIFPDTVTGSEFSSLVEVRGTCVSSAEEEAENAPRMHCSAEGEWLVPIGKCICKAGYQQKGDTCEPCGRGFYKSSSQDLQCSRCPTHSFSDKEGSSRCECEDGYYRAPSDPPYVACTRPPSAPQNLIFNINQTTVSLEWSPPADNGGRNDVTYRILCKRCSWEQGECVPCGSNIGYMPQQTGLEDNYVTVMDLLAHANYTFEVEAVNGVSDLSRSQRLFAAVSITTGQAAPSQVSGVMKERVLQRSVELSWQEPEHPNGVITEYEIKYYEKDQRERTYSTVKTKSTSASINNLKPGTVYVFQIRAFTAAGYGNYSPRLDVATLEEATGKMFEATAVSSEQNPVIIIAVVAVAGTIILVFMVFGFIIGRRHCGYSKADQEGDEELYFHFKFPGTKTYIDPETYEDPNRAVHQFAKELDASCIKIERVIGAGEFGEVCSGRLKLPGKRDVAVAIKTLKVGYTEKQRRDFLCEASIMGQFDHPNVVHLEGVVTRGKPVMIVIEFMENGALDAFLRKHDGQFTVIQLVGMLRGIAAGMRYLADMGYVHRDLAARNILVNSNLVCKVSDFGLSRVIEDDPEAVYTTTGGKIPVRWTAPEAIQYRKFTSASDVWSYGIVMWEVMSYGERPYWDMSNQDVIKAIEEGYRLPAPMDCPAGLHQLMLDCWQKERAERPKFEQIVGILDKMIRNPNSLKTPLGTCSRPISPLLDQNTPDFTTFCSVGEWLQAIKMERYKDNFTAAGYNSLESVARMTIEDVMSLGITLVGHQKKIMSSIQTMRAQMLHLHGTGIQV

[6] = target: Ephrin type-A receptor 7 (Homo sapiens) (UniProt Q15375); details: at 10 µM
[7] = target: T1, Ephrin type-A receptor 8 (Homo sapiens) (UniProt P29322); details: at 10 µM
T1 sequence (whole entry): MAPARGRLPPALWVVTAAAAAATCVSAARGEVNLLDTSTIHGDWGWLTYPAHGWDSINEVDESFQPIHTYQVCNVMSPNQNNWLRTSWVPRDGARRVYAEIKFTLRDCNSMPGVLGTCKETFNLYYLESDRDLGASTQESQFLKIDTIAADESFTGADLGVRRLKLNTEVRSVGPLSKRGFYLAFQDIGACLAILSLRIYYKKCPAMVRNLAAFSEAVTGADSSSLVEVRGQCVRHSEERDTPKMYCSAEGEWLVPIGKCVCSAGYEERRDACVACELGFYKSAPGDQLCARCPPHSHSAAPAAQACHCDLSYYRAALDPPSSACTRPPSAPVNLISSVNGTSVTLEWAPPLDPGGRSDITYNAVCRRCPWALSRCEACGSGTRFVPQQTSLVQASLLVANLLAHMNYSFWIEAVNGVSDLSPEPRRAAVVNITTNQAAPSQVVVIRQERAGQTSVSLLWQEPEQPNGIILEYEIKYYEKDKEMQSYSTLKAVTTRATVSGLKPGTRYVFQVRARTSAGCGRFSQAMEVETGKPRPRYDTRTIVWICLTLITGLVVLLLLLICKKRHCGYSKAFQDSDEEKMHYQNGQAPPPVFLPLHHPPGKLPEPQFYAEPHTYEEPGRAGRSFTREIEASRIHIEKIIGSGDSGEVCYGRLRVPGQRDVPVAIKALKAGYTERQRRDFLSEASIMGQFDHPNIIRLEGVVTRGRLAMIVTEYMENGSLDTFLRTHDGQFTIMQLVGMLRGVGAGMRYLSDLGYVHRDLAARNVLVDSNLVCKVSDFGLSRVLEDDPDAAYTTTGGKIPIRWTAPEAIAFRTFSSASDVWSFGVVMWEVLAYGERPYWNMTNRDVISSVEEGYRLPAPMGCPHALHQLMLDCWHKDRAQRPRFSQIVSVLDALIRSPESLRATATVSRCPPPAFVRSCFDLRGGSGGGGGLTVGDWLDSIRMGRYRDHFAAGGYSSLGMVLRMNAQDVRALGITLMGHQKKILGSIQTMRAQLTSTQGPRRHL

[8] = target: T2, Ephrin type-B receptor 1 (Homo sapiens) (UniProt P54762); details: at 1 µM
T2 sequence (whole entry): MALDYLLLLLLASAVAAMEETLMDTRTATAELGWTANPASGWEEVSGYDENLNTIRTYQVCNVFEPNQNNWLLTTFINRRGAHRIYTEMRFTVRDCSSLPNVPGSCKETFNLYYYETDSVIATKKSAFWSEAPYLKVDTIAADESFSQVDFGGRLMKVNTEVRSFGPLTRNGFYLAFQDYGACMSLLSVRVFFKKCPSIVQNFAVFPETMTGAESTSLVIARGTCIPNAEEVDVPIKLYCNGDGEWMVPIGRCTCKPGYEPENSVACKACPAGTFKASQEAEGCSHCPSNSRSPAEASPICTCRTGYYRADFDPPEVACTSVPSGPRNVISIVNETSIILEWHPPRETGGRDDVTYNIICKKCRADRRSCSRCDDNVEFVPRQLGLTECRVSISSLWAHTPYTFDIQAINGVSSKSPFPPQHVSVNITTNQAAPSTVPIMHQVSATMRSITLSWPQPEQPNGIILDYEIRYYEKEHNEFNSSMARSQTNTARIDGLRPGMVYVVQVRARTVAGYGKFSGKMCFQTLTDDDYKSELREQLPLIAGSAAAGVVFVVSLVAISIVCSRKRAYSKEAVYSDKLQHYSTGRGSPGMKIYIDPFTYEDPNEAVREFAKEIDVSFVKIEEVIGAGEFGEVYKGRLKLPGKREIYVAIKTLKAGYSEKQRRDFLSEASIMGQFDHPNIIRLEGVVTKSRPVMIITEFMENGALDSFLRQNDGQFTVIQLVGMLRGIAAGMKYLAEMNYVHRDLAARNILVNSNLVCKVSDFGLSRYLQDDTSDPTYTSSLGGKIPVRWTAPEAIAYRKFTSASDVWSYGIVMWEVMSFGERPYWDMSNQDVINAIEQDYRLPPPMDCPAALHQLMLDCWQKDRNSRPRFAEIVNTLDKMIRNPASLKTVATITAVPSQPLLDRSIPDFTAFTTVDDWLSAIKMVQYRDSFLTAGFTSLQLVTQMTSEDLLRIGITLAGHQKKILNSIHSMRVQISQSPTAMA

[9] = target: T2, Ephrin type-B receptor 1 (Homo sapiens); details: at 10 µM
[10] = target: T3, Ephrin type-B receptor 2 (Homo sapiens) (UniProt P29323); details: at 1 µM
T3 sequence (whole entry): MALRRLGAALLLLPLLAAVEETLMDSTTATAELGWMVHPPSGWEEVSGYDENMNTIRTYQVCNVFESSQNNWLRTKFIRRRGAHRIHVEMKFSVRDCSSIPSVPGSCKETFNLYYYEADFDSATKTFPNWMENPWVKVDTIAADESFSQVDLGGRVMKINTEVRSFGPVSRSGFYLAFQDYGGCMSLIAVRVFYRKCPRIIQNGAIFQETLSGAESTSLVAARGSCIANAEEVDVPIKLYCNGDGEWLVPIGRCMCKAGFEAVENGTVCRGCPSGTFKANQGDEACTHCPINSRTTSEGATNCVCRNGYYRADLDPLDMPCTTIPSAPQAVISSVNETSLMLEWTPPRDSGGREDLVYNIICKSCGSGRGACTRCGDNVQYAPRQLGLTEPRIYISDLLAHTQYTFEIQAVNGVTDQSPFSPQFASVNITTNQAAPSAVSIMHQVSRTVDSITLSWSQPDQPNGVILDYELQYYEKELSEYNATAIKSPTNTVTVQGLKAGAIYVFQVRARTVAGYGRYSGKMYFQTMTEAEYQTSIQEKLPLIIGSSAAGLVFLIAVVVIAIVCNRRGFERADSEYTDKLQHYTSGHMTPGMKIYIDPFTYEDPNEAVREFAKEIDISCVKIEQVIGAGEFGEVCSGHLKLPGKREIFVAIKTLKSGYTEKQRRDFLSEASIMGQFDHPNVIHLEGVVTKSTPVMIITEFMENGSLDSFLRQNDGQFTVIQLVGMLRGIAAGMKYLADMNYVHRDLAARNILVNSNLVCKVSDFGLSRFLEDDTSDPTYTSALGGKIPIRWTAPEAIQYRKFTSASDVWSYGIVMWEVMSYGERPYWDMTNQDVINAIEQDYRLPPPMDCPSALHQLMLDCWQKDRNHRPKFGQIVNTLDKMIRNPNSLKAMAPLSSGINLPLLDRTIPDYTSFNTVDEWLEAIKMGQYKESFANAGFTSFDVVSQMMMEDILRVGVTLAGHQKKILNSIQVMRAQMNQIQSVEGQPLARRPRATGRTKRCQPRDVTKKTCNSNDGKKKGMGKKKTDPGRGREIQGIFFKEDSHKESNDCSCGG

[11] = target: T3, Ephrin type-B receptor 2 (Homo sapiens); details: at 10 µM
[12] = target: T4, Ephrin type-B receptor 3 (Homo sapiens) (UniProt P54753); details: at 1 µM
T4 sequence (whole entry): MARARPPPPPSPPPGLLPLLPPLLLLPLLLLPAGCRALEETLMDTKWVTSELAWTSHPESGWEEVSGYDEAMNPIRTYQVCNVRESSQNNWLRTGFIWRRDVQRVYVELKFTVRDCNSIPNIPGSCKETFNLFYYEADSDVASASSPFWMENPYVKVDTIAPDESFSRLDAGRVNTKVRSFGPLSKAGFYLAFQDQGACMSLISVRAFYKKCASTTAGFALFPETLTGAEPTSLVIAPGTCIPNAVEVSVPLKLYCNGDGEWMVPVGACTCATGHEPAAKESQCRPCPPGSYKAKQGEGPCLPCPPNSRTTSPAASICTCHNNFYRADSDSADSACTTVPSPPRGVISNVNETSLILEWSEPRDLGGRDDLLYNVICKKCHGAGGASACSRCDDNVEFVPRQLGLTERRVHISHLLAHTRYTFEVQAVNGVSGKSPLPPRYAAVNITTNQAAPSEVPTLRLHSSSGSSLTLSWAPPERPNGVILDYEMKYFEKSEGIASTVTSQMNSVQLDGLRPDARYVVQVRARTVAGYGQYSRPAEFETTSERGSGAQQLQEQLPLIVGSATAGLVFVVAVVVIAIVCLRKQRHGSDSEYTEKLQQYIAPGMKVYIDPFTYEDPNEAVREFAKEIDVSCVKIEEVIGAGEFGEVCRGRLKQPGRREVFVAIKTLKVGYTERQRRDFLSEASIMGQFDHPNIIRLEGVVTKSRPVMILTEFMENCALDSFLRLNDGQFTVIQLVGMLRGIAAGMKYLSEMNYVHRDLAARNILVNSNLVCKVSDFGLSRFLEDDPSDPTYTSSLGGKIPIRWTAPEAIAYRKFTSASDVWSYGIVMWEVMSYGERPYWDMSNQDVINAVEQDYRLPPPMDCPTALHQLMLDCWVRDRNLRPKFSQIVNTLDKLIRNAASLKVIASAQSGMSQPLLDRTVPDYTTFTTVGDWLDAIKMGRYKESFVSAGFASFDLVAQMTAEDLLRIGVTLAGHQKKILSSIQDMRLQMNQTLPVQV

[13] = target: Focal adhesion kinase 1 (Homo sapiens) (UniProt Q05397); details: at 1 µM
Chain of Focal adhesion kinase 1 (Homo sapiens) (Q05397 2-1052 limits assumed): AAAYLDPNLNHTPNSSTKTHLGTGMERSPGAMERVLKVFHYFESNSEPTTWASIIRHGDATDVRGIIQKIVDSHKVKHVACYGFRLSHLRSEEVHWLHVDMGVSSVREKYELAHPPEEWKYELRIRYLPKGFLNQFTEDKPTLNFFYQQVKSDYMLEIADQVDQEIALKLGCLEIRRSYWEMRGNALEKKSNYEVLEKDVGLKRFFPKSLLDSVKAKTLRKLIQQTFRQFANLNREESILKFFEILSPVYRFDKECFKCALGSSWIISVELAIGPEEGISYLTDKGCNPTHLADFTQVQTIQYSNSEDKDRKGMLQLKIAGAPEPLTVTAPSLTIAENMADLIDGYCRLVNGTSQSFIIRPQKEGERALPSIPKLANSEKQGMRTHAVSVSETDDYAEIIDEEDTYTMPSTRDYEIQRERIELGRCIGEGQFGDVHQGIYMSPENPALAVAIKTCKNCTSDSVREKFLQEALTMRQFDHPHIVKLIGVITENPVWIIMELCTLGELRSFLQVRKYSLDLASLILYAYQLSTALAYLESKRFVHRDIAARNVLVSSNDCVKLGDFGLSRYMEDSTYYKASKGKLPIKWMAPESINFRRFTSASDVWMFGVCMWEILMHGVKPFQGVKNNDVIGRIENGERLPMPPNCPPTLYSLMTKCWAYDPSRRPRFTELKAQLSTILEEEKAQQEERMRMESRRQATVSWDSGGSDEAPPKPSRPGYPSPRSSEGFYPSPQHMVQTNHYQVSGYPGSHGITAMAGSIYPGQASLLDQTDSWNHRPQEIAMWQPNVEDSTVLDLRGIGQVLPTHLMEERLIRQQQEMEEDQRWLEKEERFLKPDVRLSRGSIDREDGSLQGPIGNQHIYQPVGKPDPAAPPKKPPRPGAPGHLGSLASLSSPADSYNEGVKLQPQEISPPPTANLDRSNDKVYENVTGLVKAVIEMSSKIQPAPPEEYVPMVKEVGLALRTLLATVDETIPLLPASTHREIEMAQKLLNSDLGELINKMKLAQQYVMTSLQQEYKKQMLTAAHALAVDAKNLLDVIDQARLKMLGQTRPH

Chain of Ephrin type-A receptor 4 (Homo sapiens) (P54764 whole entry): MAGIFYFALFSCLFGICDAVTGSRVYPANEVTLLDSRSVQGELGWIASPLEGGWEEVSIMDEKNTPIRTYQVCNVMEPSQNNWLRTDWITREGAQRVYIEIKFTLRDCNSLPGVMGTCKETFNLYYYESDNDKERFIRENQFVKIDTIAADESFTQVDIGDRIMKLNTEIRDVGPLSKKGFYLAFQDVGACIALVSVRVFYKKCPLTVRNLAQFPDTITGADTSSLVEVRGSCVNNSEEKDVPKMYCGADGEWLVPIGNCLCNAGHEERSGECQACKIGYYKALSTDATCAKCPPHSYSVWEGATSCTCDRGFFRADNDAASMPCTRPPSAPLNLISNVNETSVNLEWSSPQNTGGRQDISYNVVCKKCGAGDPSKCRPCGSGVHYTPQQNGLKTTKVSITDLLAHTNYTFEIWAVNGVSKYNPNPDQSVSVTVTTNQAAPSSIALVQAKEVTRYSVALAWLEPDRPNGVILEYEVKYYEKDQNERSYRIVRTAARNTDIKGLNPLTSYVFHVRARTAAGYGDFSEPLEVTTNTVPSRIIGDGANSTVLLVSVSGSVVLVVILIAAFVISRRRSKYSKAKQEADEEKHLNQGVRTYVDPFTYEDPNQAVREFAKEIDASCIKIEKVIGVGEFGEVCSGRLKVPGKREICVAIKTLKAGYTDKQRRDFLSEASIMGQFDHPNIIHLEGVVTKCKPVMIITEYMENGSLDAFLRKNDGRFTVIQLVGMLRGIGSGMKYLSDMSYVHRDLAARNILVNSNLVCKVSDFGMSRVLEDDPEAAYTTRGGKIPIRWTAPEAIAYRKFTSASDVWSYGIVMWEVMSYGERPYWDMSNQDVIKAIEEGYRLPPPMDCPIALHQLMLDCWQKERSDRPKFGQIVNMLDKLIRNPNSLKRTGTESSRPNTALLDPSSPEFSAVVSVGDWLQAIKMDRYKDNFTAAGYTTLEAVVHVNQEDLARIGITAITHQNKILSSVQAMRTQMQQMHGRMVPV
Chain of Ephrin type-A receptor 5 (Homo sapiens) (P54756 whole entry): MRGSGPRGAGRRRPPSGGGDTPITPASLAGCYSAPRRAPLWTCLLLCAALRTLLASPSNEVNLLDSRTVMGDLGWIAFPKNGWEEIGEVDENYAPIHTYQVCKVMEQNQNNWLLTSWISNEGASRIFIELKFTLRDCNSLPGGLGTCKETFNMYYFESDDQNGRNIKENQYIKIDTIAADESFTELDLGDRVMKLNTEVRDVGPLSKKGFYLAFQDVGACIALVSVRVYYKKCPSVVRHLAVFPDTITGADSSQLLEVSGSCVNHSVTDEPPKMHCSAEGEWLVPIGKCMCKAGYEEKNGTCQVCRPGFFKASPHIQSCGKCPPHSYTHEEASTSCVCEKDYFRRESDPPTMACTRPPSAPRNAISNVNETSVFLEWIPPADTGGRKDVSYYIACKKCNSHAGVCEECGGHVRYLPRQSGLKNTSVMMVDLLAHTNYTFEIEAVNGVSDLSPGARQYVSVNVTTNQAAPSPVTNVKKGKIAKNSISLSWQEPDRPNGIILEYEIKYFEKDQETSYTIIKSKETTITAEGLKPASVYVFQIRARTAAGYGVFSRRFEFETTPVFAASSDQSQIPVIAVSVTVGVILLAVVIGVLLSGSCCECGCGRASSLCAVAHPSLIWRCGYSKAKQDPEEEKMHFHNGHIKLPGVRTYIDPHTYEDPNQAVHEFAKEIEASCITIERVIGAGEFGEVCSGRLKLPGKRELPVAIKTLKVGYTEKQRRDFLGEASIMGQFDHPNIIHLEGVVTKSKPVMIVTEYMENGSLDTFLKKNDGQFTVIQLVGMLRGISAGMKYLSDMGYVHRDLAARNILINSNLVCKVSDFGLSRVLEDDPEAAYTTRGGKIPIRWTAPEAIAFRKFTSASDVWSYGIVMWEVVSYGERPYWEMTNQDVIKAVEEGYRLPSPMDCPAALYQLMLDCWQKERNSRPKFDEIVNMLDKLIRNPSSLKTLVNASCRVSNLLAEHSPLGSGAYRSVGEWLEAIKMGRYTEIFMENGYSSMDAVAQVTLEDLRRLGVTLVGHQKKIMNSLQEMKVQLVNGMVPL

SMILES | residual activity [1] [%] | residual activity [2] [%] | residual activity [3] [%] | residual activity [4] [%] | residual activity [5] [%] | residual activity [6] [%] | residual activity [7] [%] | residual activity [8] [%] | residual activity [9] [%] | residual activity [10] [%] | residual activity [11] [%] | residual activity [12] | residual activity [13] [%]
Nc1nc(Nc2ccc(S(N)(=O)=O)cc2)nn1C(=O)c1c(F)cccc1F | 108 | 95 | 103 | 73 | 52 | 8 | 55 | 78 | 14 | 103 | 68 | 115% (inactive) | 102
NC(=O)c1cccc(-c2cc(Nc3ccc(OC(F)(F)F)cc3)ncn2)c1 |  |  |  |  |  |  |  |  |  |  |  |  | 147
